According to PubChem BioAssay (Tox21):
Inconclusive results are not listed. Unmarked numbers belong to inactive results. The call rests on the fitted dose curve.

Test: qHTS assay to identify small molecule antagonists of the sonic hedgehog signaling (Shh) pathway (AID 1259369); further: nearly all actives have a fitted effect of over 45% in size
Settings: NIH/3T3 Gli1-Luc reporter, Shh antagonist, luminescence 24 h; series mostly up to 92.4 µM; activity change, negative = inhibition: at the top concentration
Source text: U.S. Tox21 Program National Center for Advancing Translational Sciences [NCATS] NIH Chemical Genomics Center [NCGC] U.S. Environmental Protection Agency [EPA] National Institutes of Environmental Health Sciences [NIEHS] National Toxicology Program [NTP] U.S. Food and Drug Administration [FDA] Tox21 Assay Overview: The sonic hedgehog (Shh) pathway is essential for normal embryonic development. Dysregulation of the Shh pathway can cause severe developmental defects in organs. Therefore chemicals that interfere with the pathway are potential developmental toxicants. A cell line designated 3T3Gli1-Luc (DMB/OARSA/CFSAN/FDA, Laurel, MD), a NIH/3T3 derived clone containing stably integrated Gli1-Luc reporter is used to detect chemical interference of the Shh pathway, by changes in the expression of the firefly Luc gene under the control of the Gli1 transcriptional response element. This cell line was used to screen Tox21 libraries for identifying and prioritizing the potential developmental toxicants that interfere Shh pathway. Conditioned medium-stimulated mode was used to screen for chemicals inhibiting Shh signaling.
Tox21 Assay Protocol Summary: 3T3 Gli1-Luc cells were dispensed at 2,000 per well in 5uL of culture medium into white solid bottom 1536-well plates (Greiner Bio-One, Monroe, NC) using a Multidrop Combi (Thermo Scientific, Waltham, MA) dispenser. The assay plates were incubated at 37 C and 5% CO2 for 4hr, and then 23nL of compounds dissolved in DMSO and positive control were transferred using a Pintool station (Wako, San Diego, CA). The compound transfer was followed by the addition of 1ul conditioned medium or assay buffer using two separate tips of Flying Reagent Dispenser (FRD, Aurora Discovery, San Diego, CA). The assay plates were incubated at 37C and 5% CO2 for 24hr. For luciferase read, 4uL of Amplite Luciferase reporter gene assay reagent (AAT Bioquest, Inc. Sunnyvale, CA) was added to each well of the assay plates using FRD and incubated at room temperature for 30min. The luminescence signal was measured using a ViewLux plate reader (Perkin Elmer, Shelton, CT).
On the % scale 0 is the no-effect control and ±100 the full control effect.

In order of falling “activity change, negative = inhibition” value:
1. CC(=O)c1ccc(OCC(=O)N2CCCCC2)cc1  24.9% [at 42.5 µM]
2. COc1ccc(NS(=O)(=O)c2ccc(N)cc2)nn1  24.4% [at 42.5 µM]
3. COc1cc2c3cc1Oc1cc(ccc1O)C[C@@H]1c4c(cc(OC)c(O)c4Oc4ccc(cc4)C[C@@H]3N(C)CC2)CC[N+]1(C)C  23.2% [at 42.5 µM]
4. O=C(O)c1ccccc1C(=O)Nc1ccc(S(=O)(=O)Nc2nccs2)cc1  12% [at 42.5 µM]
5. C=CCOCC(CO)(COCC=C)COCC=C  9.49% [at 42.5 µM]
6. CCCCCN(CCCOC)C(=O)C(CCC(=O)O)NC(=O)c1ccc(Cl)c(Cl)c1 (stereo not given)  8.06% [at 42.5 µM]
7. Cn1c(=O)c2c(ncn2CC2OCCO2)n(C)c1=O  4.74% [at 42.5 µM]
8. O=C1CC[C@H](C(=O)N2CCCCC2)N1  4.01% [at 42.5 µM]
9. NS(=O)(=O)c1cc2c(cc1Cl)NC(CC1CCCC1)NS2(=O)=O (stereo not given)  0.936% [at 42.5 µM]
10. O=c1[nH]c(=O)c2ccccc2o1  -1.35% [at 42.5 µM]
11. CCOC(=O)OCC/C(SC(=O)OCC)=C(\C)N(C=O)Cc1cnc(C)nc1N  -7.63% [at 42.5 µM]

In order of rising “activity change, negative = inhibition” value:
1. c1ccc(CNc2ncnc3nc[nH]c23)cc1  -16.9%
2. NS(=O)(=O)c1ccccc1OC(F)(F)F  -13.9%
3. C=CCOC(=O)c1ccc(C(=O)OCC=C)c(C(=O)OCC=C)c1  -12.1%
4. FC(F)(F)/C(=N\OCC1OCCO1)c1ccc(Cl)cc1  -9.69%
5. CNC(=O)NC  -9.37%
6. C=CC(C)(O)CC/C=C(\C)CC (stereo not given)  -0.559%
7. CC(C)CCO  -0.163%
8. CN(C)CCCNCCC#N  0%
9. CCCCCCCCCCCCCC(=O)OC  0%
10. CC(=O)OC(C)c1ccccc1 (stereo not given)  0%
11. CCN1CN(CC)CN(CC)C1  0%
12. CCCCCC1CCCC(=O)O1 (stereo not given)  0%
13. OC[C@@H](O)[C@H](O)[C@@H](O)[C@@H](O)CO  0%
14. CCCCCCCC/C=C\CCCCCCCC(=O)OC[C@@H](O)[C@H]1OC[C@H](O)[C@H]1O  0%
15. CCC(C)(CCC(C)C)C(=O)[O-].CCC(C)(CCC(C)C)C(=O)[O-].[Zn+2] (stereo not given)  0%
16. CCCCOC(=O)C(C)OC(=O)CCC (stereo not given)  0%
17. CCN(CCC#N)c1ccccc1  0%
18. COC(=O)CCC(=O)O  0%
19. Nc1cc(C(=O)O)ccc1Cl  0%
20. C=C(C)[C@@H]1CC[C@@H](C)C[C@@H]1O  4.64%
21. C1=C\CC/C=C\CC/1  6.18%
22. NC(=O)NNC(N)=O  10.5%
23. COCCOCCOCCOC  10.7%
24. C=CCOc1c(Br)cc(Br)cc1Br  11.9%
25. CCC1COC(=O)O1 (stereo not given)  14.4%
26. CCCC(C)CC (stereo not given)  16.8%
27. CC(C)=CC(C)(C)C  17.8%

In the case of `Nc1c(NC/C=C\COc2cc(CN3CCCCC3)ccn2)c(=O)c1=O`, the activity change, negative = inhibition is reported as 0.103% [at 19 µM].

Work on `O=CO` yielded an activity change, negative = inhibition of 8.06% [at 8.39 µM].
